Source: PubChem BioAssay
Unmarked numbers belong to inactive results. How the calls were made is not given here.

Test: inhibition of PAO1 biofilm formation – strain PAO1, LB-PBS medium, absorbance 600 nm, primary screen (AID 1176); further: test concentration not given here
Details: P. aeruginosa PAO1 growth/biofilm, A600, 12 h; higher = more signal

Compound	z-score
CC(CCN1CCCCc2nc(C)c(C)cc21)=NOC[C@@H](C)[C@H](OCc1ccccc1)C(C)C	0.147
COC(=O)CC=C[C@@H](C)[C@@H](C=NO[C@@H]1O[C@H](COC(C)=O)[C@@H](OC(C)=O)[C@H](OC(C)=O)[C@H]1OC(C)=O)OC	0.0738
CO[C@@H]1COC(=O)[C@H](CCSC)NC(=O)CC=C[C@@H](C)COC(=O)CCC[C@H]1C	-0.892
CCCNC(=O)OC[C@H]1O[C@H](CCON=C(C)CCC(=O)OC[C@H]2O[C@H](c3ccccc3)C=C[C@@H]2Oc2ccc(OC)cc2)C=C[C@@H]1Oc1ccc(OC)cc1	0.0525
CCN1C(=O)[C@@H]2[C@H]3C(=CC[C@@H]2C1=O)C1(OCCCO1)[C@H]1O[C@H]1[C@H]3O	2.64
O=C1[C@H]2[C@H]3[C@H](O)[C@H](O)CC(=NOC[C@@H](O)COCc4ccco4)[C@H]3CC[C@H]2C(=O)N1Cc1ccccc1	0.377
CO[C@H]1COC(=O)[C@@H](C)COC(=O)[C@H](C)NC(=O)CC=C[C@H]1C	-1.13
C[C@H]1COC(=O)[C@@H]2CCCN2C(=O)[C@@H](C)COC(=O)[C@H](Cc2ccccc2)NC1=O	-0.348
COC(=O)CC=C[C@@H](C)[C@H](OCc1cccc(-c2ccccc2)c1)C1CCCCC1	-0.409
C=CC[C@@H]1C=C[C@H](ON=C(C)CCC(=O)OC[C@H]2O[C@H](C#Cc3ccccc3)C=C[C@@H]2Oc2ccc(C)cc2)[C@@H](CO)O1	-0.242
CON=C[C@@H](NS(=O)(=O)c1ccc(C)cc1)[C@H](C)C=CCC(=O)OC	-0.291
CO[C@@H]1COC(=O)CC=C[C@H](C)[C@H](OC)COC(=O)[C@H](C)NC(=O)CC=C[C@H]1C	-0.638
CC(CCC(=O)OC[C@H]1O[C@H](C#Cc2ccccc2)C=C[C@@H]1Oc1ccc(C)cc1)=NO[C@H](C)c1cn([C@H](CO)Cc2ccccc2)nn1	0.463
CCOC(=O)[C@H](Cc1ccccc1)NC(=O)CCC1CC(OC(=O)NCc2cccc3ccccc23)CC2(CCCC(COC(=O)NCC(c3ccccc3)c3ccccc3)O2)O1 (stereo partly specified)	-0.163
CC(C)=CCCC(C)=CCON=C1C[C@@H](O)[C@@H](O)[C@@H]2[C@@H]3C(=O)N(C[C@@H]4CCCO4)C(=O)[C@@H]3CC[C@H]12	0.295
COC(=O)[C@H]1O[C@@H](c2c(OC)c(OC)c(C)c(OC)c2OC)[C@H](C)[C@@H](O)[C@H]1C	0.417
COc1ccc(O[C@H]2C=C[C@@H](c3ccccc3)O[C@@H]2COC(=O)CCC(C)=NOC[C@@H](O)[C@H]2O[C@@H]3OC(C)(C)O[C@@H]3[C@H]2O)cc1	-0.348
CCOC(=O)[C@H](CC(C)C)NC(=O)CCC1CC(OC(=O)NCCc2ccc(F)cc2)CC2(CCCC(COC(=O)NCC3CCCCC3)O2)O1 (stereo partly specified)	0.201

Compound	z-score
CC(C)=CCCC(C)=CCON=C1C[C@@H](O)[C@@H](O)[C@@H]2[C@@H]3C(=O)N(C4CCCCC4)C(=O)[C@@H]3CC[C@@H]12	0.565
COC(=O)CC=C[C@@H](C)[C@@H](C=NOC[C@H]1O[C@H](c2ccccc2)C=C[C@@H]1Oc1ccc(OC)cc1)NS(=O)(=O)c1ccc(C)cc1	-0.0781
CCc1cc2c(nc1CC)CCN(CCC(C)=NO[C@H](C)c1cn([C@@H]3COC[C@H]3O)nn1)C2	-0.643
CCOC(=O)NN=C1C[C@@H](O)[C@@H](O)[C@@H]2[C@@H]3C(=O)N(Cc4ccc5c(c4)OCO5)C(=O)[C@@H]3CC[C@H]12	-0.981
CO[C@H]1COC(=O)CC=C[C@H](C)[C@@H](OC)COC(=O)[C@@H](C)NC(=O)CC=C[C@@H]1C	-0.491
CO[C@@H]1COC(=O)CC=C[C@@H](C)[C@@H]2C=C[C@H](O)[C@@H](COC(=O)CC=C[C@H]1C)O2	0.765
CCOC(=O)[C@H](CC(C)C)NC(=O)CCC1CC(OC(=O)NCCc2ccc(F)cc2)CC2(CCCC(COC(=O)NCCc3ccccc3OC)O2)O1 (stereo partly specified)	0.45
CCCNC(=O)OC[C@H]1O[C@H](CCON=C(C)CCN2CCCc3nc(C)c(C)cc32)C=C[C@@H]1Oc1ccc(OC)cc1	0.9
CCC(=O)[C@@]1(O)C(=O)N2C(=C3C(=O)OCC[C@@H]31)N(Cc1ccccc1)C(C)=C(C(=O)OC)[C@H]2c1ccccc1	0.936
CC(C)(C)N1C(=O)[C@H]2[C@H]3[C@H](O)C=CC(=O)[C@@H]3CC[C@H]2C1=O	-0.118
CC(CCN1CCCc2nc(C)c(C)cc21)=NO[C@@H](C)c1cc(-c2c(C)cc(C)cc2C)no1	0.0525
C[C@H](ON=C1[C@H]2CCn3c(=O)n(-c4ccccc4)c(=O)n3[C@H]2[C@H](O)[C@@H]2O[C@H]12)c1cn([C@H](CO)Cc2ccccc2)nn1	0.0282
CCN1C(=O)[C@H]2[C@H]3[C@H](O)[C@H](O)CC(=O)[C@H]3CC[C@H]2C1=O	-0.543
C#CCCCON=C1C[C@@H](O)[C@@H](O)[C@@H]2[C@@H]3C(=O)N(c4ccc(F)cc4F)C(=O)[C@@H]3CC[C@H]12	0.577
O=C(NN=C1C[C@@H](O)[C@@H](O)[C@@H]2[C@@H]3C(=O)N(C4CCCCC4)C(=O)[C@@H]3CC[C@@H]12)OCc1ccccc1	-0.814
CC(CCN1CCCCc2nc(C)c(C)cc21)=NOC[C@@H](O)COCc1ccco1	-0.16
C=CC1=C[C@H](O)[C@@H]2O[C@@H]2C12OCCCO2	0.262
CON=C1[C@H]2CCn3c(=O)n(-c4ccccc4)c(=O)n3[C@H]2[C@H](O)[C@@H]2O[C@H]12	0.335
